From PubChem
Hits are enriched below; roughly 4.1% of the tested compounds scored in any of these assays.
tim10-1 inh = tim10-1 yeast growth inhibition | S. cerevisiae tim10-1 ts strain growth, BacTiter-Glo, 24 h | inhibition, % at 20 µM | actives 2.2% (n = 330,000);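 active = inhibition of at least 40%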;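 also: mutant grown at 25 °C; 0% = DMSO wells with yeast and 100% = wells holding no yeast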
NLRP3 yeast inh = inhibitors of NALP3 inflammasome in yeast. actives 0.39% (n = 330,000). AID 2825. inhibition, % at 10 µM. Yeast reconstituted NLRP3/ASC/caspase-1, beta-gal luminescence, 24 h;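 active = inhibition of 50% or more; inactive = inhibition below 50%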;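 also: plate controls were induced DMSO wells for no effect and uninduced yeast grown without galactose for full effect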
TIM10 inh = inhibits growth of TIM10 yeast strain; S. cerevisiae TIM10 strain growth, BacTiter-Glo luminescence, 24 h; inhibition, % at 10 µM; actives 1.4% (n = 330,000); AID 463195;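 active = inhibition of 40% or more at the single tested concentration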;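 also: wild-type TIM10 isogenic control strain grown at permissive 25 °C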
tim23-1 inh = inhibits growth of tim23-1 mutant yeast. actives 1.3% (n = 330,000). inhibition, % at 20 µM. S. cerevisiae tim23-1 growth, BacTiter-Glo luminescence, 24 h;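 active = growth inhibition of the mutant yeast at or above 50%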;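 also: temperature-sensitive mutant grown at 25 °C; plate controls were DMSO-treated mutant yeast for no effect and medium wells lacking yeast for full effect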
NALP1 yeast inh = blocks the NALP1 inflammasome reconstituted in yeast. S. cerevisiae NALP1/ASC/caspase-1 growth, X-gal OD620, 72 h. inhibition, % at 10 µM. actives 0.61% (n = 280,000). AID 2071; in the data active = inhibition mostly above about 24%, no sharp cut-off; inactive = mostly below about 32%
tim23-1 conf = tim23-1 yeast growth inhibition, confirmed | inhibition, % at 20 µM | actives 83% (n = 4,400) | S. cerevisiae tim23-1 growth, BacTiter-Glo luminescence, 24 h | shares compounds with tim23-1 inh;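 active = inhibition above about 39% in either of two replicate wells at 20 µM, limit read from the data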;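 also: temperature-sensitive tim23-1 mutant grown at 25 °C; 0% = DMSO wells with yeast and 100% = medium wells without yeast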
Starred values were filed as active, the others as inactive; x = not tested or not shown.

SMILES | tim10-1 inh | NLRP3 yeast inh | TIM10 inh | tim23-1 inh | NALP1 yeast inh | tim23-1 conf
O=C(NC(=S)NC(=O)c1ccccc1F)c1ccccc1F | 5.0 | 11.1 | 24.7 | 54.1* | 7.6 | 48.4*
Cc1nnc(SCC(=O)Nc2nsc(-c3ccc(C(C)(C)C)cc3)n2)s1 | 39.4 | 7.2 | 17.8 | 51.5* | -2.7 | 41.2*
Fc1ccc(Nc2nc(NCc3ccco3)c3ccccc3n2)cc1 | -19.9 | 48.6 | -20.5 | 97.9* | 18.1 | 3.8
CC(=O)Nc1ccc(-c2c(C)cc3oc(=O)cc(-c4ccccc4)c3c2C)cc1 | 28.0 | x | 3.3 | 50.2* | x | 33.2
O=C(CCS(=O)(=O)c1ccccc1)NCc1ccccc1 | 9.5 | 7.2 | 18.4 | 5.0 | 12.2 | x
CCCN(C(=O)c1ccc([N+](=O)[O-])c(C)c1)c1c(N)n(Cc2ccccc2)c(=O)[nH]c1=O | -1.3 | 8.4 | 10.2 | 52.7* | x | 59.6*
CCOc1ccc(/C=N/n2c(C3CCCCC3)n[nH]c2=S)cc1 | 28.2 | 24.3 | 36.8 | 73.9* | -1.7 | 21.2
O=C(NC(=S)NCCc1ccccc1)c1ccccc1F | 34.7 | -16.2 | 33.1 | 51.4* | 13.4 | 44.5*
CCOC(=O)c1ccc(C(=O)OCC)c(NC(=S)Nc2ccc([N+](=O)[O-])cc2OC)c1 | 18.2 | 8.7 | 12.9 | 38.5 | -1.0 | x
c1ccc2c3c([nH]c2c1)-c1[nH]ncc1CC3 | 12.8 | 23.7 | 2.6 | 60.7* | -1.7 | 37.8
C=C(C)C(O)Cc1c(OC)ccc(C(=O)/C=C/c2ccc(O)cc2)c1O (stereo unspecified) | 23.6 | 37.1 | 30.1 | 54.1* | x | 42.0*
OCCCNc1cc(-c2ccccc2)nc2cc(-c3ccc(F)cc3)nn12 | 35.5 | 28.3 | 4.1 | 51.0* | 13.4 | 55.0*
CCOC(=O)C1CCCN(C(=O)c2c(-c3ccccc3Cl)noc2C)C1 (stereo unspecified) | 14.3 | -6.6 | 8.6 | 8.0 | 4.8 | x
CCOC(=O)c1ccc(NC(=O)CSc2nc(=O)n3cccc(C)c3n2)cc1 | 21.9 | -8.3 | -5.5 | 52.1* | x | 49.8*
O=C(Nc1nccs1)c1ccc(Br)cc1 | -20.6 | 35.7 | -10.2 | 56.4* | -1.2 | 33.8
CCOC(=O)CSc1nnc(-c2ccc(S(=O)(=O)N3CCC(C)CC3)cc2)o1 | 29.6 | 3.3 | -2.8 | 19.7 | 12.8 | x
COc1cccc(-n2c(Cc3cc(=O)[nH]c(=O)[nH]3)nnc2SCc2cccc(C(F)(F)F)c2)c1 | 14.7 | 2.2 | 9.3 | -1.3 | 15.3 | x
O=C(Cn1cc(C(F)(F)F)ccc1=O)NCc1ccc(F)cc1 | -19.4 | 5.2 | 0.6 | -11.6 | 2.5 | x
Cc1ccc(NC(=O)CCNS(=O)(=O)c2ccc3c(c2)CCC(=O)N3)cc1C | 9.9 | 17.4 | -0.8 | 9.4 | 4.0 | x
CCOC(=O)CNc1c(-c2ccc(OC)cc2)nc2ccc(Cl)cn12 | 13.4 | 31.2 | 24.3 | 52.7* | -1.0 | 47.7*
CN(C)S(=O)(=O)c1cccc(NC(=S)N/N=C/c2cc(Br)ccc2O)c1 | 19.1 | 19.9 | 29.5 | 58.4* | 28.8 | 47.9*
Nc1ncnc2c1ncn2[C@@H]1O[C@H](CNCc2cccc(C#Cc3ccccc3)c2)[C@@H](O)[C@H]1O | 17.7 | x | -0.9 | 45.6 | x | x
Cc1ccc(-n2c(-c3ccccc3)n[nH]c2=S)cc1 | 33.1 | 15.1 | 21.2 | 24.4 | -14.8 | x
O=C(Cn1nc(Cl)nc1Cl)c1ccc(F)cc1 | -9.0 | -2.5 | 3.0 | 4.4 | 8.9 | x
CCOC(=O)c1c(C)oc2c1c(C(c1ccccc1)N1CCOCC1)c(O)c1ccccc12 (stereo unspecified) | 38.9 | 8.1 | 39.2 | 66.2* | 3.7 | 42.8*
SMILES | tim10-1 inh | NLRP3 yeast inh | TIM10 inh | tim23-1 inh | NALP1 yeast inh | tim23-1 conf
Cc1ccc(C(=O)CCC(=O)Nc2ncccc2O)cc1 | 8.7 | 14.6 | 5.4 | 54.6* | x | 4.4
CCN(C(=O)CCN1C(=O)/C(=C/c2ccccc2)SC1=S)C1CCS(=O)(=O)C1 (stereo unspecified) | 14.2 | 3.3 | 17.5 | 14.6 | 11.3 | x
Nc1cc(-c2ccccc2)nn1Cc1ccc(Cl)cc1 | 29.8 | 23.1 | 14.8 | 50.4* | -3.1 | 27.2
COc1ccc(C2/C=C\CN(CC(C)C)CC(=O)N2Cc2cccc(F)c2)cc1 (stereo unspecified) | 20.4 | x | 9.6 | 50.4* | x | 39.1*
CN(C)CCCN(C(=O)c1ccc2c(c1)OCCO2)c1nc2cc3c(cc2s1)OCO3 | 9.7 | 9.9 | 7.2 | 8.3 | 29.3 | x
CC(=O)Oc1c(C)c(=O)n(C)c2ccccc12 | 2.6 | -17.7 | -9.9 | 14.3 | 21.0 | x
CCOC(=O)c1ccc2ncc(C(=O)OCC)c(NCCN3CCOCC3)c2c1 | -2.0 | 23.2 | 0.7 | 22.9 | x | x
CN1CCCC(n2nc(Cc3ccc(Cl)cc3)c3ccccc3c2=O)CC1 (stereo unspecified) | 20.7 | 31.2 | 15.9 | -3.1 | x | x
CCc1c(C)sc2nc(C(C)C)nc(SCC(=O)N3CCc4ccccc4C3)c12 | 19.2 | 8.5 | 23.9 | 50.6* | 32.2 | 41.0*
CCOc1ccc(S(=O)(=O)N/N=C(\C)c2ccc3c(c2)OCO3)cc1 | 16.4 | 11.4 | 7.5 | 27.4 | 10.6 | x
COc1ccc(C(C(=O)NC2CCCC2)N(C(=O)CNC(=O)c2ccco2)c2cccnc2)cc1 (stereo unspecified) | -3.5 | 14.8 | 9.4 | 5.2 | -5.3 | x
O=C(Cc1cc(=O)oc2cc(O)ccc12)NC(Cc1ccc(Cl)cc1)C(=O)O (stereo unspecified) | 20.8 | 9.9 | 2.5 | 21.8 | 15.0 | x
COc1ccc(-n2ncc(Cl)c(Cl)c2=O)cc1 | -1.4 | -17.7 | -14.7 | -0.6 | -6.8 | x
CCN(CC)S(=O)(=O)c1ccc(N2CCN(S(=O)(=O)c3ccc4c(c3)OCCO4)CC2)nc1 | 17.1 | 0.5 | 11.0 | 15.2 | 12.8 | x
Oc1ccc(Cl)cc1C=Nc1ccc2c3c(cccc13)CC2 | 13.9 | 30.6 | 26.7 | 62.8* | 10.1 | 61.9*
COc1cc(C(=O)NCCC(=O)NC2CCCCCCC2)cc(OC)c1OC | 9.6 | 3.0 | 6.6 | 55.7* | 4.3 | 13.6
Cc1ccc(Nc2nc(-c3cccnc3)nc3ccccc23)cc1 | 25.8 | 35.0 | -13.0 | 55.7* | 17.1 | 55.8*
CC(Nc1nc(-c2cccnc2)nc2ccccc12)c1ccc(F)cc1 (stereo unspecified) | -7.5 | 9.6 | 26.4 | 58.9* | 22.7 | 60.0*
CNC(=O)COc1coc(CN2CCN(c3ccccc3F)CC2)cc1=O | -16.7 | 0.8 | -1.8 | -10.3 | 7.0 | x
Cc1nc2ccc(S(=O)(=O)Nc3cc(-c4nc5cccnc5s4)ccc3C)cc2s1 | 36.5 | 9.3 | 4.2 | 60.3* | 26.5 | 55.0*
O=C(N/N=C/c1ccccn1)c1ccc(Cl)c(Cl)c1 | 27.0 | 39.2 | 23.7 | 61.5* | 12.9 | 49.1*
O=C(Nc1cc(S(=O)(=O)N2CCOCC2)ccc1N1CCOCC1)c1cccs1 | -2.3 | 18.1 | 7.5 | -2.9 | x | x
COc1ccc(O)c(C(=O)c2cnn(C(=O)c3cccc(N(C)C)c3)c2)c1 | 2.1 | 7.3 | 25.8 | 58.4* | x | 57.0*
CN(C)S(=O)(=O)c1ccc(NC(=O)c2ccc(Br)o2)cc1 | 30.2 | 16.8 | 14.3 | 35.4 | 11.7 | x
NC(=O)C1CCN(C(=O)c2ccc3c(=O)n(Cc4ccco4)c(SCC(=O)c4ccccc4)nc3c2)CC1 | 22.1 | -7.8 | 3.2 | 57.6* | 7.2 | 18.0
Cn1c(SCc2ccc(Br)cc2)nnc1-c1ccccn1 | 25.1 | 32.4 | 13.3 | 52.4* | -2.2 | 11.2
